Measurements: PubChem BioAssay (NCATS)
Where “and” joins values, the source holds several entries; their conditions need not be identical. Equal entries are not always repeated. A structure can be active in one record and inactive in another. Calls of active or inactive are those of the source. Unless noted, calls follow the shape of the dose curve; as a rule, active = well fitted curve in the direction sought with a large enough effect; inconclusive = small, poorly fitted or top-dose-only effect, or another doubt; inactive = no such curve, though single readings can be large; an effect the other way counts as inactive or inconclusive.

What was measured:
[1] = target: Thyrotropin-releasing hormone receptor (Homo sapiens) (UniProt P34981); assay: qHTS for Small Molecule Agonists and Allosteric Enhancers of Human TRH Receptor: Validation Screen for Agonists (AID 493127;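 active = calcium activation more than 3 SD above the typical response in the agonist read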;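 also: intracellular calcium rise by fluo-8 fluorescence before TRH EC20 addition; 0% is about no effect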); settings: TRH receptor agonist cell assay; at 2 µM; stronger effect = higher value
Procedure, shortened: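 Compound-evoked intracellular calcium release in fluo-8-loaded TRHR cells, read kinetically on FDSS (Ex 480/Em 530, 1 s/cycle) after 23 nL pintool transfer. Agonist phase preceded 10 nM TRH EC20 addition.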

[2] = Cell Viability - NIH 3T3 (AID 541); settings: NIH 3T3 cell viability, qHTS; activity change, negative = cytotoxicity: at 92.2 µM (top of the series);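 also: cells exposed to compound for 40 hours; plate controls were DMSO alone for no effect and tamoxifen positive control for full effect; nearly all actives have a fitted effect of over 25% in size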
Procedure, shortened: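 Intracellular ATP (CellTiter-Glo luminescence, 20 min at room temperature) measured after 40 hr compound exposure at 37 °C of 1000 NIH 3T3 mouse fibroblasts/well in complete medium; AC50 derived by Hill-equation modelling of qHTS concentration-response curves.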

[3] = target: Cytochrome P450 3A4 (Homo sapiens) (UniProt P08684); assay: qHTS Assay for Inhibitors and Substrates of Cytochrome P450 3A4 (AID 884); settings: recombinant CYP3A4, Luciferin-PPXE luminescence; series mostly up to 57.1 µM; also: nearly all actives have a fitted effect of over 50% in size; also: potency is read from the fitted curve at half-maximal effect
Procedure, shortened: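 Luminescent readout of luciferin produced by CYP3A4 (20 nM) dealkylation of Luciferin-PPXE, 25 uM (its KM). NADPH-driven reaction ran 60 min at RT after 10 min compound preincubation; data scaled to 57 uM ketoconazole as 100% inhibition.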

[4] = MultiTox-Fluor Cytotoxicity Assay - LYMP1-003 - Dead Cells (AID 961); settings: LYMP1-003 lymphoblastoid cells, dead-cell protease fluorescence; series mostly up to 92.2 µM; also: nearly all actives have a fitted effect of over 70% in size
Procedure, shortened: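 LYMP1-003 lymphoblastoid, 2500 cells/well, 5 hr settle then 16 hr cpd at 37 C; MultiTox-Fluor reagent 60 min RT; Ex/Em 485/520 dead-cell signal; norm. DMSO = 0%, 15 uM tetraoctylammonium bromide = 100%; Hill AC50.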

[5] = Cell Viability - LYMP2-007 (AID 979); settings: LYMP2-007 lymphoblastoid cell viability; series mostly up to 92.2 µM;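 also: cells exposed to compound for 24 h before reading; 0% = DMSO only and the negative end = 92 µM tetraoctylammonium bromide; nearly all actives have a fitted effect of over 60% in size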
Procedure, shortened: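 AC50 values come from Hill-equation fits of luminescent intracellular ATP (CellTiter-Glo, 30 min, room temperature) following 24 h compound exposure at 37 C. Cells: LYMP2-007 lymphoblastoid line, 2500 per well, in complete culture medium.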

[6] = Cell Viability - LYMP2-018 (AID 985); settings: LYMP2-018 lymphoblastoid cells, viability (qHTS); series mostly up to 92.2 µM;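 also: plate controls were DMSO only for no effect and tetraoctylammonium bromide at 92 µM for full effect; nearly all actives have a fitted effect of over 50% in size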
Procedure, shortened: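 Viability read as CellTiter-Glo luminescence (cellular ATP) after 24 hr compound exposure at 37 C of 2500 LYMP2-018 lymphoblastoid cells/well, pre-plated 5 hr. Hill-equation modelling gave AC50.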

[7] = target: Estrogen receptor (Homo sapiens) (UniProt P03372); assay: qHTS assay for small molecule antagonists of estrogen receptor alpha signaling (AID 588513; active = well fitted curve in the direction sought with a large enough effect in the signal ratio, with a control signal flat, not every such curve was filed as active; inconclusive = small, poorly fitted or top-dose-only effect, or effect the other way, or a change in a side signal; inactive = no such curve, though single readings can be large or run the other way; the % refers to the signal ratio; also: potency is read from the fitted curve at half-maximal effect); settings: ER-alpha-UAS-bla HEK293, beta-lactamase ratio, antagonist mode; series mostly up to 76.9 µM
Procedure, shortened: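 ER-alpha-UAS-bla GripTite HEK 293 cells in medium with 2% charcoal/dextran-treated FBS were preincubated 4 h at 37 C, dosed with compound (1:2 titration), stimulated with 0.5nM 17-beta-estradiol for 18 h, then read by CCF4 beta-lactamase fluorescence.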

[8] = target: Estrogen receptor (Homo sapiens) (UniProt P03372); assay: qHTS assay for small molecule agonists of estrogen receptor alpha signaling (AID 588514; calls by dose curve; also: nearly all actives have a fitted effect of over 70% in size; also: potency is read from the fitted curve at half-maximal effect;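 as to activation: 0% = vehicle only and 100% = reference agonist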); settings: ER-alpha-UAS-bla HEK293, beta-lactamase ratio, 18 h; series mostly up to 76.8 µM
Procedure, shortened: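 EC50 and efficacy came from Hill fits of beta-lactamase reporter signal (CCF4 dye, 2 h at room temperature) scaled between DMSO and 20 nM 17-beta-estradiol. Agonist mode: HEK293 ER-alpha-UAS-bla cells in charcoal/dextran-stripped serum medium, 18 h compound exposure at 37 C.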

[9] = target: Peroxisome proliferator-activated receptor gamma (Homo sapiens) (UniProt P37231); assay: qHTS assay for small molecule antagonists of peroxisome proliferator-activated receptor gamma signaling (AID 588537; active = well fitted inhibition curve with a large enough effect in the signal ratio, with a control signal flat, not every such curve was filed as active; inconclusive = small, poorly fitted or top-dose-only effect, or effect the other way, or a change in a side signal; the % refers to the signal ratio;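 also: reporter cells co-stimulated with 50 nM rosiglitazone agonist during compound treatment; % of control where 0% means no effect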); settings: HEK293 PPARg-UAS-bla, beta-lactamase ratio, antagonist mode; series mostly up to 76.8 µM
Procedure, shortened: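 Compounds are tested as concentration series for inhibition of rosiglitazone-driven (50 nM) reporter expression in GeneBLAzer PPAR-gamma-UAS-bla HEK293 cells. After 16 h at 37 C, CCF4 substrate is added for 2 h at room temperature and blue/green fluorescence is measured.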

[10] = qHTS assay for small molecule agonists of retinoid X receptor alpha signaling (AID 588544); settings: HEK293T RXRa-UAS-bla, beta-lactamase reporter, 18 h; 530 nm emission
[11] = qHTS assay for small molecule activators of the nuclear factor-kappa B (NF-kB) signaling pathway (AID 651749; active = well fitted activation curve with a large enough effect in the signal ratio; inconclusive = small, poorly fitted or top-dose-only effect, or a change in a side signal; the % refers to the signal ratio; also: % of control where 0% means no effect); settings: NF-kB-bla ME-180 cells, beta-lactamase FRET ratio, 16 h; activation: stronger effect = higher value
Procedure, shortened: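 Human ME-180 cervical cells with an NF-kB-bla construct; compounds added via 23 nL pin transfer, DMSO as vehicle; incubation 16 hr. Reporter activity measured by FRET disruption.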

[12] = target: Nuclear receptor subfamily 1 group I member 2 (Rattus norvegicus) (UniProt Q9R1A7); assay: qHTS assay for small molecule activators of the rat pregnane X receptor (rPXR) signaling pathway (AID 651751; call rule not given here; also: 0% is about no effect); settings: rPXR reporter cells, luciferase (One-Glo), 24 h
[13] = Quantitative high throughput screen for delayed death inhibitors of the malarial parasite plastid, 48 hour incubation (AID 488752); settings: Plasmodium falciparum growth; series mostly up to 28.7 µM; also: nearly all actives have a fitted effect of over 65% in size; also: potency is read from the fitted curve at half-maximal effect
Procedure, shortened: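 One-generation (48 h) growth assay: a decrease in luciferase signal from an integrated reporter in P. falciparum-infected red cells (0.1% parasitemia, 2% hematocrit) after compound exposure at 37 C indicates parasite inhibition.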

[14] = Validation screen for small molecules that induce DNA re-replication in SW480 colon adenocarcinoma cells (AID 504364); settings: DNA re-replication phenotype (high-content imaging); series mostly up to 46.1 µM; also: 0% is about no effect
Procedure, shortened: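 Image-based DNA content read-out: Hoechst stain 40 min, total nuclear fluorescence intensity (ex 405 nm, em 500-530 nm) after 48 h compound exposure of 250 SW480 cells/well at 37 C, 5% CO2, versus DMSO vehicle.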

[15] = target: Vitamin D3 receptor (Homo sapiens) (UniProt P11473); assay: qHTS assay for small molecule antagonists of vitamin D receptor signaling (AID 588541; calls by dose curve;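 also: receptor activated by calcitriol during compound treatment; % is scaled to controls: 0 for no effect and ±100 for the full control effect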); settings: HEK293T VDR-UAS-bla, beta-lactamase ratio, antagonist mode; series mostly up to 76.7 µM
Procedure, shortened: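 VDR-UAS-bla HEK293T cells (2000/well, 2% charcoal-stripped FBS) were treated with titrated compounds plus 1-alpha,25-dihydroxyvitamin D3 (50 nM or 3 nM final) for 16 h at 37 C. CCF4 beta-lactamase fluorescence was read; Hill fits gave IC50.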

[16] = target: Vitamin D3 receptor (Homo sapiens) (UniProt P11473); assay: qHTS assay for small molecule agonists of vitamin D receptor signaling (AID 588543; calls by dose curve;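 also: 0% = DMSO basal and 100% = reference agonist control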); settings: HEK293T VDR-UAS-bla, beta-lactamase ratio, 16 h; series mostly up to 76.8 µM
Procedure, shortened: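 GeneBLAzer VDR-UAS-bla HEK293T cells in 2% charcoal-stripped FBS medium were dosed with compound titrations for 16 h at 37 °C; CCF4 β-lactamase readout (405 nm ex, 460/530 nm em). EC50 and efficacy from Hill fits, normalized to 50 nM calcitriol (100%) and DMSO (0%).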

[17] = qHTS assay for small molecule agonists of the antioxidant response element (ARE) signaling pathway (AID 651741; active = well fitted activation curve with a large enough effect in the signal ratio; inconclusive = small, poorly fitted or top-dose-only effect, or effect the other way, or a change in a side signal; the % refers to the signal ratio; also: potency is read from the fitted curve at half-maximal effect; as to activation: % of control where 0% means no effect); settings: HepG2 ARE-bla reporter, beta-lactamase FRET ratio, 16 h; series mostly up to 96 µM
Procedure, shortened: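 Reporter: beta-lactamase under ARE, stably in HepG2. Exposure: 16 h, 37 C, compounds delivered in DMSO by pin tool after 5 h cell preincubation. Readout: FRET substrate fluorescence after 2 h at RT.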

[18] = qHTS assay for environmental chemicals that activate the Aryl hydrocarbon Receptor (AhR) signaling pathway (AID 651777); settings: 1A2-DRE human hepatoma cells, luciferase, 24 h; activation: stronger effect = higher value; also: % of control where 0% means no effect; nearly all actives have a fitted effect of over 15% in size
Procedure, shortened: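 Concentration–response screening used 1,200 1A2-DRE cells per well, 24 hr compound exposure (37 C, 5% CO2), and One-Glo luminescence as the AhR-driven CYP1A2 reporter signal.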

[19] = Cell Viability - Jurkat (AID 426;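 active = dose-dependent loss of cell ATP signal giving a full or clear fitted curve, ranked by lower potency value; inconclusive = weak partial curve or response only at the top dose; inactive = no loss of viability signal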;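 also: potency is read from the fitted curve at half-maximal effect; cells exposed to compound for 40 hours at 37 °C before ATP read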); settings: qHTS
Procedure, shortened: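 Cytotoxicity taken as drop in cellular ATP (CellTiter-Glo luminescence, 20 min room temperature) after 40 hr, 37C treatment of 5000 Jurkat Clone E6-1 cells per well; concentration-response fitted with Hill equation for AC50.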

[20] = Cell Viability - HUV-EC-C (AID 542); settings: HUV-EC-C endothelial cell viability, qHTS; series mostly up to 92.2 µM;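 also: cells exposed to compound for 40 hours; % is scaled to controls: 0 for no effect and ±100 for the full control effect; nearly all actives have a fitted effect of over 35% in size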
Procedure, shortened: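 CellTiter-Glo luminescence measured ATP loss in HUV-EC-C cells (1000/well) after 40 hr compound exposure at 37 °C, in complete culture medium. Concentration-response data were Hill-fitted to give AC50.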

Sequence of Vitamin D3 receptor (Homo sapiens) (P11473 whole entry, looked up): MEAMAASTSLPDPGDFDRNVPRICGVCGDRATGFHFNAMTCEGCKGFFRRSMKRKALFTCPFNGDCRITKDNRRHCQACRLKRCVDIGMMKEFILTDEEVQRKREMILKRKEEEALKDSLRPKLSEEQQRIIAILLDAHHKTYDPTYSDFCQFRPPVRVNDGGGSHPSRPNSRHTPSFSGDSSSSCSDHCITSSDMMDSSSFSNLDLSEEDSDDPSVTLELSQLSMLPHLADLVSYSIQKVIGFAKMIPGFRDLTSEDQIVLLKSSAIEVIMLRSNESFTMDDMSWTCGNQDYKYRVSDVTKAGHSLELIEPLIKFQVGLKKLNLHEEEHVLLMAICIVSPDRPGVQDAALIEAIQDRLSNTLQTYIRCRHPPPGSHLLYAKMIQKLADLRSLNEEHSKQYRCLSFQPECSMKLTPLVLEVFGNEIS
Sequence of Estrogen receptor (Homo sapiens) (P03372 whole entry, looked up): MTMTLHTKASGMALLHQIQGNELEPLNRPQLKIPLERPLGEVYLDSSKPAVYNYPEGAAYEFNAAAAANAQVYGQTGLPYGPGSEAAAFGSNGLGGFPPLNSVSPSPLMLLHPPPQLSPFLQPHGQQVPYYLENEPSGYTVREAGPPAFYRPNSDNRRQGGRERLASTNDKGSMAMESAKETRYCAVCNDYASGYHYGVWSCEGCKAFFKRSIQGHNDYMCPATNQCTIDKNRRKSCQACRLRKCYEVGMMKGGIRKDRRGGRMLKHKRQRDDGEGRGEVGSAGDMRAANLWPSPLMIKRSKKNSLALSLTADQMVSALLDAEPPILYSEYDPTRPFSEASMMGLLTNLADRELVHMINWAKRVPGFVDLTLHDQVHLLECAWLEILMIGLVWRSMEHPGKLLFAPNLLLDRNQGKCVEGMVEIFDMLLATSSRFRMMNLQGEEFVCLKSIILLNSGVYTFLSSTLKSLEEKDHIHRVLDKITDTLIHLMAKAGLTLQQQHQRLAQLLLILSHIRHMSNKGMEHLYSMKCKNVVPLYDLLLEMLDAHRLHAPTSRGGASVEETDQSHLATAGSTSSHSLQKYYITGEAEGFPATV
Sequence of Nuclear receptor subfamily 1 group I member 2 (Rattus norvegicus) (Q9R1A7 whole entry, looked up): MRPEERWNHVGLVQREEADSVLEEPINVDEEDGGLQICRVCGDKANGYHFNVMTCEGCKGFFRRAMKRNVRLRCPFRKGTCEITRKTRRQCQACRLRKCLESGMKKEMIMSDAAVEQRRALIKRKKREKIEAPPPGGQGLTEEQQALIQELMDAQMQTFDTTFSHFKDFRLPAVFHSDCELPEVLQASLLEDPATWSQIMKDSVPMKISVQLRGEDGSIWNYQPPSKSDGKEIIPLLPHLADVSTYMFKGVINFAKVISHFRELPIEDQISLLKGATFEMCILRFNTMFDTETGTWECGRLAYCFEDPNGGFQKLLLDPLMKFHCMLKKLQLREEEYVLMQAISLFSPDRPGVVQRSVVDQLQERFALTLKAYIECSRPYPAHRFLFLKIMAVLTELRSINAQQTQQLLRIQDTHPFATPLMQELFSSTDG
Sequence of Cytochrome P450 3A4 (Homo sapiens) (P08684 whole entry, looked up): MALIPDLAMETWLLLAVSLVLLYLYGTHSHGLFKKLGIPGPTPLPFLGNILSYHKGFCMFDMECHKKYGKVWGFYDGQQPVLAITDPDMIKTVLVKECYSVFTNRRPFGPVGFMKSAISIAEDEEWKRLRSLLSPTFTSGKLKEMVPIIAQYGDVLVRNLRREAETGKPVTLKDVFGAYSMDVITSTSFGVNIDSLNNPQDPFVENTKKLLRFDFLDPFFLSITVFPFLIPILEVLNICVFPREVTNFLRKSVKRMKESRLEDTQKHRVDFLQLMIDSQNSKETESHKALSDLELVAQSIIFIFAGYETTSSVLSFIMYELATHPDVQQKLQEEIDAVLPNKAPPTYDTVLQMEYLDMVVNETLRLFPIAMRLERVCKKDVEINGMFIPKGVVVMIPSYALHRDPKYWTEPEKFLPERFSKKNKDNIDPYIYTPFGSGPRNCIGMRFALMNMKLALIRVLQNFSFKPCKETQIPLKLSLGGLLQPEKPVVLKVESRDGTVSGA
Sequence of Peroxisome proliferator-activated receptor gamma (Homo sapiens) (P37231 whole entry, looked up): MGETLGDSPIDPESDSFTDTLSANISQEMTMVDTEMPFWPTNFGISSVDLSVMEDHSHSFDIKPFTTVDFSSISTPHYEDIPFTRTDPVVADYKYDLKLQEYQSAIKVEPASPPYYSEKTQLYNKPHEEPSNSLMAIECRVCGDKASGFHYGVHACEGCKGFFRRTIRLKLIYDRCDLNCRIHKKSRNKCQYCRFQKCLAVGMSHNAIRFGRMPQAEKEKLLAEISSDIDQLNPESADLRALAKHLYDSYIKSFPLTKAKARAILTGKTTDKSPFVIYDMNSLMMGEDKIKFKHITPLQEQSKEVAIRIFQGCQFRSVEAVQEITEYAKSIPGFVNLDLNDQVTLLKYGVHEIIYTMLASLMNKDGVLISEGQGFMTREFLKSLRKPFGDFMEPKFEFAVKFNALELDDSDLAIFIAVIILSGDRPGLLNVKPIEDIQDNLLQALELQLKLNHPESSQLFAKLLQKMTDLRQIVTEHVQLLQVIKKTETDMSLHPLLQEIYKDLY
Sequence of Thyrotropin-releasing hormone receptor (Homo sapiens) (P34981 whole entry, looked up): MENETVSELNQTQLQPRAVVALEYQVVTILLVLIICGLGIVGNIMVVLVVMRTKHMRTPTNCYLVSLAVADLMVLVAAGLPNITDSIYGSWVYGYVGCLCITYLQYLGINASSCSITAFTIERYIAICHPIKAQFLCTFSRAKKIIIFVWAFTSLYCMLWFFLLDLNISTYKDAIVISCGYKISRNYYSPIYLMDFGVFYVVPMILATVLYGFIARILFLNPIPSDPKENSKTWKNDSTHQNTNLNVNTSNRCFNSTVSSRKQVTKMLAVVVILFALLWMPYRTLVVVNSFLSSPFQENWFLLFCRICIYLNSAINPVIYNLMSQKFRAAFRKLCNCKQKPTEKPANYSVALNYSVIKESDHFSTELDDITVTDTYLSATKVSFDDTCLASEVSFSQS

Oc1cc2c(cc1O)[C@H]1c3ccccc3CNC1CC2 (stereo partly specified)
inactive: activation [1] 0.812%

C[C@H]1CCCC(=O)CCC/C=C/c2cc(O)cc(O)c2C(=O)O1
inactive: Potency [4] | Potency [5] | Potency [6] | Potency [9] | activation [11] -2.55% and -2.52% and -4.61% | max response [12] -12.4% and -5.06% and -7.58%
active: activity change, negative = cytotoxicity [2] -105% | Potency [3] 316 nM and 398 nM | Potency [7] 14.1 µM [inconclusive] | Potency [8] 0.01 µM
-13.4% and 26.9%: max response [10]

C/C=C(/C)C(=O)O[C@H]1C(C)=C2C([C@@H]1OC(=O)CCCCCCC)[C@@](C)(OC(C)=O)C[C@@H](OC(=O)CCC)[C@@]1(O)[C@H]2OC(=O)[C@@]1(C)O (stereo partly specified)
active: Potency [13] 2.94 µM | activation [1] 37.9%
inactive: outcome [14]

C[C@]12CC[C@H](OS(=O)(=O)O)CC1=CCC1C2CC[C@]2(C)C(=O)CC[C@@H]12 (stereo partly specified)
inactive: Potency [13] | activation [1] 0.688% | outcome [14]

C[C@]12CC[C@@H](O)CC1CCC1C2CC[C@]2(C)C(=O)CC[C@@H]12 (stereo partly specified)
inactive: Potency [13] | outcome [14]

O=C(O)C1C2CCC(O2)C1C(=O)O (stereo unspecified)
active: Potency [17] 27.3 µM
inactive: Potency [13] | activation [1] 1.38% | outcome [14] | outcome [15] | outcome [16] | max response [12] 4.79%

C[C@@H]1O[C@@H](O[C@H]2C[C@@H](O)[C@]3(CO)[C@H]4[C@H](O)C[C@]5(C)[C@@H]([C@@H]6COC(=O)C6)CC[C@]5(O)[C@@H]4CC[C@]3(O)C2)[C@H](O)[C@H](O)[C@H]1O
inactive: Potency [13] | activation [1] 1.38% | outcome [14]

COC1=CC(=O)O[C@@H](/C=C/c2ccc3c(c2)OCO3)C1
inactive: Potency [4] | Potency [5] | Potency [6] | Potency [9] | outcome [15] | outcome [16] | activation [18] 3.16%
active: Potency [17] 6.68 µM

COC1=CC(=O)OC(CCc2ccccc2)C1 (stereo unspecified)
inactive: Potency [19] > 92 µM | Potency [20] | Potency [4] | Potency [5] | Potency [6] | outcome [15] | outcome [16] | activation [11] -1.07% | activation [18] 1.87% | max response [12] 3.74%

COc1cc(OC)c(/C=C2/C(=O)Nc3ccccc32)c(OC)c1
active: Potency [3] 2.51 µM

OCC(Br)CBr (stereo unspecified)
inactive: Potency [19] > 92 µM | activity change, negative = cytotoxicity [2] -14.7% | Potency [20] | Potency [3] | Potency [4] | Potency [7] | Potency [8] | Potency [9] | outcome [15] | outcome [16] | Potency [17] | activation [18] -1.14%
-16%: max response [10]

O=NN(c1ccccc1)c1ccccc1
-13.1% and -6.23%: max response [10]
inactive: Potency [19] > 92 µM | activity change, negative = cytotoxicity [2] -6.8% | Potency [20] | Potency [3] | Potency [5] | Potency [6] | Potency [7] | Potency [8] | Potency [9] | activation [18] 0.195% and 0.974% | max response [12] 2.63% and 4.55%

Cc1ccccc1N
inactive and 25.1 µM (active): Potency [3]
inactive: Potency [19] > 92 µM | activity change, negative = cytotoxicity [2] -25.3% and -5.05% | Potency [20] | Potency [4] | Potency [17] | activation [11] 0.244% and -0.381% | max response [12] -2.81% and 0.311%
1.21% and 0.728%: max response [10]

Cc1cccc([N+](=O)[O-])c1
2.54% and -15.5%: max response [10]
inactive: Potency [19] > 92 µM | activity change, negative = cytotoxicity [2] -17.5% | Potency [20] | Potency [6] | Potency [7] | Potency [8] | Potency [9] | outcome [15] | outcome [16] | Potency [17] | activation [11] -0.494% and -2.2% | activation [18] -1.15% and 1.37%
